Calls of active or inactive are those of the source. How the source made its calls: active means hit-call score of the fitted dose curve at least 0.9, where 1 is the maximum; inactive means score below 0.9.
How the values were obtained:
[1] = APR_HepG2_CellCycleArrest_24hr: Apredica 24-hour HepG2 Assay for Cell Cycle Arrest (AID 2282905); conditions: imaging, actives raise or lower the signal;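 further: cell cycle arrest scored as ratio of 2N to 4N nuclear DNA content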
In short: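 HepG2 cells were exposed to compounds at 0.39–200 uM (ten concentrations, duplicate) in 0.5% v/v DMSO for 24 hr. After formaldehyde fixation and Triton permeabilization, Hoechst 33342-stained nuclei were imaged at 20x; DNA content was quantified, with bidirectional fitting against DMSO.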

[2] = APR_HepG2_NuclearSize_24hr: Apredica 24-hour HepG2 Assay for Nuclear Size (AID 2282907); conditions: high-content imaging, actives raise or lower the signal
In short: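 HepG2 human liver cells were exposed for 24 hr to compounds at 0.39–200 uM (ten concentrations, duplicate) in 0.5% v/v DMSO. They were then formaldehyde-fixed, Triton-permeabilized and Hoechst 33342-stained, and nuclear diameter was imaged at 20x. Bidirectional fits were made against DMSO.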

[3] = APR_HepG2_CellLoss_24hr: Apredica 24-hour HepG2 Assay for Cell Loss (AID 2282908); conditions: high-content imaging;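 on AC50: fit in both directions so a hit may be cell loss or gain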
In short: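 Compounds were tested at 0.39–200 uM in duplicate with 0.5% v/v DMSO final. Cells were then fixed in 3.7% formaldehyde, Hoechst 33342 nuclei were imaged at 20x by HCS, and cell number was fitted bidirectionally against DMSO.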

[4] = APR_HepG2_MicrotubuleCSK_24hr: Apredica 24-hour HepG2 Assay for Microtubule CSK Stabilty (AID 2282909); conditions: HepG2 microtubule cytoskeleton imaging, actives raise or lower the signal
In short: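 HepG2 cells exposed 24 h to compounds at 0.39–200 uM (duplicate, 0.5% v/v DMSO final), then fixed, permeabilized and immunostained for alpha-tubulin with Hoechst 33342. Cytoskeleton imaged at 20x; bidirectional fit versus DMSO baseline.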

[5] = APR_HepG2_MitoticArrest_24hr: Apredica 24-hour HepG2 Assay for Mitotic Arrest (AID 2282910); conditions: high-content imaging, actives raise or lower the signal
In short: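 Compounds are dosed onto HepG2 cells across ten concentrations up to 200 uM for 24 hr. Cells are then fixed in 3.7% formaldehyde, permeabilised, and labelled for phospho-histone H3 and nuclei; images are scored by cell cycle analysis and fitted bidirectionally relative to DMSO.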

[6] = APR_HepG2_MitoMembPot_24hr: Apredica 24-hour HepG2 Assay for Mitochondrial Membrane Potential (AID 2282911); conditions: imaging, actives raise or lower the signal
In short: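 HepG2 human liver cells were exposed 24 hr to compounds at 0.39–200 uM (final DMSO 0.5% v/v) in duplicate. MitoTracker Red CMXRos (250 nM, 30 min) was loaded before formaldehyde fixation; fluorescence was imaged by ArrayScan HCS and fitted bidirectionally versus DMSO.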

[7] = APR_HepG2_MitoMass_24hr: Apredica 24-hour HepG2 Assay for Mitochondrial Mass (AID 2282912); conditions: high-content imaging, actives raise or lower the signal
In short: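 Human HepG2 liver cells were exposed for 24 hr to compounds at 0.39–200 uM (duplicates, 0.5% v/v DMSO final). They were stained live with 250 nM MitoTracker Red CMXRos for 30 min, fixed in 3.7% formaldehyde, and imaged by HCS fluorescence; signals were fitted bidirectionally against DMSO.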

[8] = APR_HepG2_CellCycleArrest_72hr: Apredica 72-hour HepG2 Assay for Cell Cycle Arrest (AID 2282914); conditions: high-content imaging, actives raise or lower the signal
In short: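 HepG2 cells were exposed to compounds at 0.39–200 uM (0.5% v/v DMSO final, duplicates) for 72 hr, fixed in 3.7% formaldehyde, permeabilized and stained with Hoechst 33342. Nuclear DNA content was quantified by high-content imaging; gain or loss of signal was fitted bidirectionally against DMSO.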

[9] = APR_HepG2_CellLoss_72hr: Apredica 72-hour HepG2 Assay for Cell Loss (AID 2282915); conditions: high-content imaging
In short: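 Cell number comes from Hoechst 33342-labelled nuclei, imaged at 20x after 3.7% formaldehyde fixation. Dosing was 0.39–200 uM, ten concentrations in duplicate, 0.5% DMSO final, for 72 h. Bidirectional fit relative to DMSO baseline.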

[10] = APR_HepG2_p53Act_24hr: Apredica 24-hour HepG2 Assay for p53 Activation (AID 2282913); conditions: high-content imaging, actives raise or lower the signal;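 further: p53 protein immunofluorescence averaged per cell in HepG2 with Hoechst nuclei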
In short: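 HepG2 cells exposed 24 hr to compounds at 0.39–200 uM (10 concentrations, duplicate), final DMSO 0.5% v/v. After formaldehyde fixation and Triton permeabilization, p53 was immunolabeled (sheep anti-p53, Cy5 secondary) with Hoechst 33342 nuclear counterstain, then imaged by high-content fluorescence microscopy.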

Measured: AC50

Nc1nc(=S)c2[nH]cnc2[nH]1
active: [3] 21.4 µM | [8] 63.2 µM | [9] 17.9 µM
not listed: [10]
inactive: all other assays above

Cc1ccc(-c2cc(C(F)(F)F)nn2-c2ccc(S(N)(=O)=O)cc2)cc1
inactive: [1] | [4] | [6]
active: [2] 118 µM | [3] 66.7 µM | [5] 53.2 µM | [7] 64 µM | [8] 28.6 µM | [9] 40.8 µM

CN(C)CCCN1c2ccccc2Sc2ccc(Cl)cc21
active: [2] 129 µM | [3] 35 µM | [5] 19.7 µM | [7] 31 µM | [10] 28.5 µM | [8] 102 µM | [9] 33.9 µM
inactive: [4] | [6]

CC(=O)O
active: [1] 97 µM | [3] 112 µM | [5] 126 µM | [8] 0.16 µM | [9] 49.4 µM
inactive: [2] | [4] | [6] | [7]

CCCCCCCCCCCCCCCCO
not listed: [10]
inactive: all other assays above

Oc1ccccc1O
active: [8] 36.4 µM | [9] 36.8 µM
not listed: [1]
inactive: all other assays above

CC1(C)C(=O)NC(=O)N1CO
active: [3] 108 µM | [9] 120 µM
not listed: [1]
inactive: all other assays above

O=C(NS(=O)(=O)/C=C/c1cccs1)c1ccc(F)cc1Br
active: [9] 80.8 µM
not listed: [10]
inactive: all other assays above

O=Cc1ccccc1C=O
not listed: [10]
inactive: all other assays above

Cn1cnc2c1c(=O)[nH]c(=O)n2C
not listed: [10]
inactive: all other assays above

CCCCOC(=O)CCCCC(=O)OCCCC
not listed: [10]
inactive: all other assays above

O=C(N[C@@H](c1ccccc1)[C@@H]1CCCCN1)c1cccc(C(F)(F)F)c1Cl
active: [1] 18.7 µM | [2] 17.4 µM | [3] 21.7 µM | [4] 11.4 µM | [5] 12.6 µM | [7] 12.6 µM | [9] 15.2 µM
inactive: [6] | [8]

CC(=O)[C@@]1(O)CC[C@H]2[C@@H]3CCC4=CC(=O)CC[C@]4(C)[C@H]3CC[C@@]21C
not listed: [10]
inactive: all other assays above

CC(=O)CC(c1ccccc1)c1c(O)c2ccccc2oc1=O (stereo not drawn)
not listed: [10]
inactive: all other assays above

CC(C)(C)c1ccccc1
not listed: [1]
inactive: all other assays above

C/C=C/c1ccc(OC)cc1
not listed: [10]
inactive: all other assays above

N[C@@H](Cc1c[nH]c2ccccc12)C(=O)O
not listed: [10]
inactive: all other assays above

CC(C)NCC(O)c1ccc(O)c(O)c1 (stereo not drawn)
active: [9] 91.3 µM
not listed: [1] | [10]
inactive: all other assays above

CSc1ccc(Oc2ccc(S(N)(=O)=O)cc2CN(C)C)cc1C
inactive: [2] | [4] | [8]
active: [3] 131 µM | [5] 88.9 µM | [6] 100 µM | [7] 100 µM | [9] 108 µM

Cc1cn([C@H]2C=C[C@@H](CO)O2)c(=O)[nH]c1=O
not listed: [1] | [10]
inactive: all other assays above

OCC(O)CO
active: [10] 0.0391 µM
not listed: [1]
inactive: all other assays above

CCCCCCC(CCCCCCCCCCC(=O)OCC(COC(C)=O)OC(C)=O)OC(C)=O (stereo not drawn)
not listed: [1]
inactive: all other assays above

CC(C)c1cccc(C(C)C)c1NC(=O)NS(=O)(=O)c1cc(C(C)(C)O)co1
not listed: [1]
inactive: all other assays above

CC(=O)O[C@]1(C(C)=O)CC[C@H]2[C@@H]3C=C(Cl)C4=CC(=O)[C@@H]5C[C@@H]5[C@]4(C)[C@H]3CC[C@@]21C
not listed: [1] | [10]
inactive: all other assays above

CC(C)OC(=O)C(C)(C)Oc1ccc(C(=O)c2ccc(Cl)cc2)cc1
active: [8] 100 µM | [9] 103 µM
not listed: [1] | [10]
inactive: all other assays above

COc1ccc(C(=O)Nc2nc3ccccc3c(NCc3ccccc3)c2C#N)cc1
inactive: [2] | [4] | [5] | [8]
active: [3] 119 µM | [6] 43.4 µM | [7] 159 µM | [10] 160 µM | [9] 45.3 µM

CC(=O)OC1CC(C)OC(C)O1 (stereo not drawn)
not listed: [1] | [10]
inactive: all other assays above

Cc1cc(Cc2ccc(N)c(C)c2)ccc1N
active: [8] 103 µM | [9] 77.8 µM
not listed: [1]
inactive: all other assays above

COc1ccc(OC(F)(F)F)cc1CN[C@H]1CCCN[C@H]1c1ccccc1
inactive: [4] | [6] | [8]
active: [2] 33.4 µM | [3] 45.8 µM | [5] 39.5 µM | [7] 66.7 µM | [10] 24.9 µM | [9] 27.5 µM

O=C1CCCCC1
not listed: [1] | [10]
inactive: all other assays above

Cc1c(C)c2c(c(C)c1O)CCC(C)(COc1ccc(CC3SC(=O)NC3=O)cc1)O2 (stereo not drawn)
active: [3] 88.2 µM | [4] 122 µM | [6] 96.5 µM | [9] 83.8 µM
not listed: [1]
inactive: all other assays above

CCCCCCCCCCCCCCOS(=O)(=O)O
active: [3] 117 µM | [5] 109 µM | [10] 100 µM | [9] 110 µM
not listed: [1]
inactive: all other assays above

CCCC(=O)O
not listed: [1] | [10]
inactive: all other assays above

CC(N)=O
active: [9] 115 µM
not listed: [1] | [10]
inactive: all other assays above

CCC(C)N(C)C(=O)c1cc2ccccc2c(-c2ccccc2Cl)n1 (stereo not drawn)
inactive: [2] | [4] | [6] | [8]
active: [3] 64.9 µM | [5] 66.8 µM | [7] 82.4 µM | [10] 66.9 µM | [9] 73.1 µM

O=C1c2c(O)cccc2Cc2cccc(O)c21
active: [6] 11.1 µM
not listed: [1]
inactive: all other assays above

c1ccc2occc2c1
not listed: [1]
inactive: all other assays above

C#CC(O)C(CC)CCCC (stereo not drawn)
not listed: [1] | [10]
inactive: all other assays above

CC(C)c1cccc(C(C)C)c1
not listed: [1] | [10]
inactive: all other assays above

CCCCC(CC)CO (stereo not drawn)
not listed: [1]
inactive: all other assays above

CCCCC(CC)COP(=O)(OCC(CC)CCCC)OCC(CC)CCCC (stereo not drawn)
active: [3] 37.7 µM | [5] 48.2 µM | [10] 71.1 µM | [9] 37.3 µM
not listed: [1]
inactive: all other assays above

CC(C)(O)c1ccc(CNC(=O)c2cccnc2Oc2ccc(F)cc2)cc1
not listed: [1]
inactive: all other assays above

NC=O
not listed: [1] | [10]
inactive: all other assays above

O=NO
not listed: [1] | [10]
inactive: all other assays above

Cc1occc(=O)c1O
not listed: [1] | [10]
inactive: all other assays above

CN(C)C(=O)NC1(c2ccccc2)CCN(CC[C@@]2(c3ccc(F)c(F)c3)CN(C(=O)c3ccccc3)CCO2)CC1
active: [5] 101 µM | [7] 97.8 µM | [9] 111 µM
not listed: [1]
inactive: all other assays above

O=C(O)c1cccnc1
not listed: [1] | [10]
inactive: all other assays above
